Inconclusive results are not listed. The source made the active and inactive calls. Rule for the calls: active = hit-call score of the fitted dose curve at least 0.9, where 1 is the maximum; inconclusive = response in the unintended direction; inactive = score below 0.9.
Read-out: HMG-CoA synthase (HMGCS2), HMGCS2 (gene 3158)
Assay: CLD_HMGCS2_24hr: CellzDirect (CLD) Gene Expression Assay for HMG-CoA synthase (HMGCS2) at 24 hours (AID 2283691)
Experimental: CLD_24hr is a cell-based, multiplexed-readout assay that uses hepatocyte, a human liver primary cell, with measurements taken at 24 hours after chemical dosing in a 96-well plate.CLD_HMGCS2_24hr is one of 16 assay component(s) measured or calculated from the CLD_24hr assay. It is designed to make measurements of mRNA induction, a form of inducible reporter, as detected with chemiluminescence signals by Quantitative Nuclease Protection Assay (qNPA) technology.Data from the assay component CLD_HMGCS2_24hr was analyzed at the endpoint, CLD_HMGCS2_24hr, in the positive analysis fitting direction relative to DMSO as the negative control and baseline of activity. Using a type of inducible reporter, gain-of-signal activity can be used to understand changes in the reporter gene as they relate to the gene HMGCS2. Furthermore, this assay endpoint can be referred to as a primary readout. To generalize the intended target to other relatable targets, this assay endpoint is annotated to the lyase intended target family, where subfamily is HMG-CoA synthase.
Human hepatocyte cultures were treated daily for two consecutive days with fresh dosing solutions containing appropriate concentrations of the 320 ToxCast chemicals (chemical identities were blinded to CellzDirect and other ToxCast collaborators), vehicle control (0.2% DMSO), and positive control inducers as summarized in Table 1. Due to the large number of treatment groups and chemicals examined, the ToxCast chemicals were divided into two groups (spanning two independent cultures of hepatocytes from separate donor preparations (Hu778: ToxCast plates 1 and 2; Hu776: ToxCast plates 3 and 4). Each preparation of human hepatocyte cultures was treated with respective vehicle control, medium only control, set of six positive controls/reference chemicals for the five hepatic receptor pathways, and a subset of eight of the ToxCast chemicals (indoxacarb, pyrithiobac-sodium, norflurazon, cyhalofop-butyl, methomyl, thiram, acetochlor, and propiconazole). These replicate data, coupled with internal replicates designed within the blinded ToxCast chemical library, provided additional data to evaluate interindividual differences between hepatocyte preparations and their potential impact on chemical profiles.Cell morphology and integrity were evaluated using phase-contrast microscopy as an indicator of hepatocyte cell health (Tyson & Green, 1987). Cultures for each treatment group (i.e., media, vehicle [0.2% DMSO], positive control inducers [multiple concentrations], and the ToxCast chemicals [multiple concentrations]) were observed and cell morphology was assessed relative to vehicle control cultures at each harvest time point (0, 6, 24, or 48 h). […] Images were evaluated at the conclusion of the study to assess changes in cell integrity and account for the effects of chemical exposure on uncharacteristic changes in concentration-dependent gene expression profiles. The results from these determinations of apparent cytotoxicity were annotated (yes/no) alongside the corresponding qNPA data for reference.At the conclusion of each treatment period, hepatocyte cultures (96-well) were washed with 1 volume of HBSS, lysed by addition of 25 ul ArrayPlate lysis buffer (HTG, Tucson, AZ), and 70 ul/well of Denaturation Oil, denatured by incubation at 95C for 10 min, and frozen at approximately -70C until analysis by nuclease protection assay (qNPA) (Roberts et al., 2007). For qNPA analysis, cell lysates were thawed at 50C for approximately 30 min, qNPA probes were added, and samples were incubated at 95C for 10 min to begin the detection process by denaturing the target RNA, dissociating the duplexes and secondary structure hybridization. At the conclusion of the hybridization period, S1 nuclease reagent was added to each sample to digest all nonprotected nucleotides at 50C for 60-90 min. […]

| SMILES | outcome |
| --- | --- |
| CC(Oc1cccc(Cl)c1)C(=O)O (stereo not given) | inactive |
| O=c1ccc(=O)[nH][nH]1 | inactive |
| CC(=NC#N)N(C)Cc1ccc(Cl)nc1 | inactive |
| CC(COc1ccc(Oc2ccccc2)cc1)Oc1ccccn1 (stereo not given) | inactive |
| COP(=O)(OC)C(O)C(Cl)(Cl)Cl (stereo not given) | inactive |
| CCOP(=O)(OCC)Oc1cc(C)nc(C(C)C)n1 | inactive |
| CCc1cnc(C2=NC(C)(C(C)C)C(=O)N2)c(C(=O)O)c1 (stereo not given) | inactive |
| COc1cc(OC)nc(Sc2cccc(Cl)c2C(=O)O)n1 | inactive |
| CCCCOC(=O)[C@@H](C)Oc1ccc(Oc2ccc(C#N)cc2F)cc1 | inactive |
| CCOP(=S)(OCC)SCCSCC | inactive |
| CCCCOC(=O)c1ccccc1C(=O)O | inactive |
| CC[C@H](C)[C@H]1O[C@]2(C=C[C@@H]1C)C[C@@H]1C[C@@H](C/C=C(\C)[C@@H](O[C@H]3C[C@H](OC)[C@@H](O[C@H]4C[C@H](OC)[C@@H](NC)[C@H](C)O4)[C@H](C)O3)[C@@H](C)/C=C/C=C3\CO[C@@H]4[C@H](O)C(C)=C[C@@H](C(=O)O1)[C@]34O)O2 | inactive |
| CCOP(=S)(OCC)OC(Cl)C(Cl)(Cl)Cl (stereo not given) | inactive |
| CNC(=O)ON=C(SC)C(=O)N(C)C | inactive |
| CC1=NNC(=O)N(/N=C/c2cccnc2)C1 | inactive |
| CSC1=N[C@@](C)(c2ccccc2)C(=O)N1Nc1ccccc1 | inactive |
| C[N+]1(C)CCCCC1 | inactive |
| CCCSP(=O)(OCC)SCCC | inactive |
| O=C(O)c1cc(Oc2ccc(C(F)(F)F)cc2Cl)ccc1[N+](=O)[O-] | inactive |
| CN(C)[C@@H]1C(=O)C(C(N)=O)=C(O)[C@@]2(O)C(=O)C3=C(O)c4c(O)cccc4[C@@](C)(O)[C@H]3[C@H](O)[C@@H]12 | inactive |

From PubChem BioAssay (EPA / NIEHS)
